SW480 rerep: DNA re-replication induction in SW480 cells; SW480 DNA re-replication, Hoechst DNA content imaging, 48 h; Potency, µM (doses to about 46.1 µM), for the others: at the highest dose re-replication activation, most hits filed as activators; hit rate 1.8% among 340,000; AID 624297; also: % of control where 0% means no effect; nearly all actives have a fitted effect of over 55% in size
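Quantitative HTS format with DMSO vehicle controls; 48 hr drug incubation at 37 C, then 40 min Hoechst staining and scanning imager measurement at 405 nm excitation.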
Integrin act MD: activators of alpha7 integrin expression for muscular dystrophy; Potency, µM (top dose mostly 38.3 µM), without a hit: at the highest dose activation, usual class: activators; hit rate 0.064% among 350,000; alpha7betagal myoblasts, beta-gal FDG fluorescence, 48 h;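 also: 100% = response of the positive control SU9516; nearly all actives have a fitted effect of over 60% in size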
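Alpha7betagal+/- myoblasts (passage 13) were plated 16-24 hr, then exposed to compounds (1:260 dilution of DMSO stock) for 48 hours at 37C. After MPER lysis, β-galactosidase reporter activity was read as FDG fluorescence (ex 480/em 540) after 30 minutes.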
AT treatment: potential ataxia-telangiectasia treatments restoring KAP-1 phosphorylation | F2112 A-T fibroblasts, KAP-1 phosphorylation AlphaLISA; neocarzinostatin DNA damage 30 min before lysis | Potency, µM (doses to about 57.5 µM), inactives show at the top dose activation, hits mostly activators | hit rate 0.19% among 320,000; also: % of control where 0% means no effect; nearly all actives have a fitted effect of over 45% in size
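hTERT-immortalized A-T patient fibroblasts (F2112), 500 cells/well in OPTI-MEM, 1% FBS, got compounds for 60 min, then NCS for 30 min at 37C. Lysates were then assayed for phospho-KAP-1 by AlphaLISA (anti-pKAP1 donor, anti-KAP1 acceptor beads), 6 hr at 25C.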
MCF10A rereplic: inducers of DNA re-replication in MCF 10A breast cells | Potency, µM (series often up to 46.1 µM), for inactives: at the top dose activity, positive = re-replication, hits mostly activators | MCF 10A DNA re-replication, Hoechst nuclear intensity, 48 h | hit rate 2.9% among 350,000; also: % of control where 0% means no effect; nearly all actives have a fitted effect of over 50% in size
Mito fusion act: inhibitors of mitochondrial division or activators of mitochondrial fusion; hit rate 0.23% among 320,000; S. cerevisiae fusion-defective mutant growth rescue, CellTiterGlo 48 h; Potency, µM (series often up to 46.1 µM), without a hit: at the top dose growth rescue (activation), actives largely listed as activators; AID 485298; also: % of control where 0% means no effect; nearly all actives have a fitted effect of over 45% in size
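Compounds are tested for their ability to restore growth of mitochondrial fusion-defective yeast strains at non-permissive 37C in YPEG medium over 48 hours. Viability is quantified by luciferase luminescence.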
An asterisk follows results filed as active; ? = inconclusive; · = no result shown; ! = repeats disagree; [ ] = dose if it differs, or a comment. Rows were chosen to be rich in hits. Some 4.2% of all compounds tested hit in one or more screens of this group. Calls follow the shape of the dose curve; as a rule, active = well fitted activation curve with a large enough effect; inconclusive = small, poorly fitted or top-dose-only effect; inactive = no such curve, though single readings can be large or run the other way. Potency is read from the fitted curve at half-maximal effect.

SMILES | SW480 rerep | Integrin act MD | AT treatment | MCF10A rereplic | Mito fusion act
O=C(NCCN1C(=O)S/C(=C\c2ccc(OC(F)F)cc2)C1=O)c1cnccn1 | 5.8µM* | -29.9% | -1.3% | 5.8µM* | 9.9%
CCOc1ccccc1NC(=O)C(=O)N/N=C/c1cc(Br)ccc1O | 0.82µM* | -1.9% | 4.1% | -9.7% | 3.1%
OCc1ccnc2c(O)cccc12 | 1.16µM* | -41.3% | 0.1% | 5.17µM* | 1.4%
COc1ccccc1Nc1c2c(nc3ccccc13)CCC2 | 14.6µM* | -29.0% | 10.3% | 11.6µM* | -10.9%
CN(CC(=O)Nc1ccc(Cl)c(C(F)(F)F)c1)C(=O)COc1cccc2cccnc12 | · | 13.9% | · | · | ·
Cn1c(SCC(=O)Nc2ccccc2)nc2c([nH]c3ccccc32)c1=O | -12.5% | 12.2% | -0.4% | 18.4µM* | 5.5%
CCc1ccccc1NC(=O)Cn1nnc(C(=O)NCc2cccc(OC)c2)c1N | ? | -33.7% | 7.9% | 7.31µM* | 2.4%
CCc1nc(C)c(-c2ccccc2)c(=O)[nH]1 | 18.4µM* | 8.9% | 5.8% | ? | 5.3%
COCC(C)NC(=O)CCc1nnc(C2(c3ccc(Cl)cc3)CCC2)o1 (stereo not drawn) | -6.5% | 17.6% | 2.6% | -8.6% | -1.7%
Cc1cc(C)cc(OCCCCn2cncn2)c1 | -0.1% | 25.8% | 1.5% | -9.7% | -3.5%
O=C(CCCN1C(=O)/C(=C\c2cccs2)SC1=S)Nc1ccc(O)cc1 | 20.6µM* | -60.6% | -23.4% | 1.7% | 0.9%
CCOc1ncccc1C(=O)OCc1ccc(Cl)cc1 | -1.0% | 15.0% | -0.8% | -2.6% | 7.3%
Cc1nc2c(sc3nc(N4CCOCC4)c4c(c32)CC(C)(C)OC4)c(-c2ccccc2)c1C(=O)O | 20.6µM* | 0.0% | 6.1% | 2.91µM* | -4.4%
CN(C)S(=O)(=O)c1cccc(NC(=O)c2cc(-c3cccs3)nn2-c2ccccc2)c1 | ? | -5.7% | · | ? | 2.7%
COc1cc(N2N=C(c3ccccc3)CC2c2ccccc2)c(C=O)cc1C=O (stereo not drawn) | 18.5% | 4.2% | -0.4% | ? | 5.6%
CCOC(=O)C(=Cc1ccc(Br)cc1)C(=O)OCC | 7.31µM* | -63.1% | 20.4% | 1.64µM* | -31.9%
COc1cc(/C=C/c2ccc3cccc(O)c3n2)cc(Br)c1OC | ? | -71.3% | ? | 14.6µM* | -0.4%
Cc1[nH]c2ccccc2c1SCC(=O)NNC(=O)Nc1ccc(OC(F)(F)F)cc1 | -3.1% | -3.9% | -1.0% | 13µM* | 2.9%
Cc1ccc(-n2cc(CNCCN3CCOC3=O)c(-c3ccc(F)cc3)n2)cc1 | -10.7% | ? | 10.5% | 15.0% | -7.9%
NNC(=O)c1oc2nc(-c3ccc(Cl)cc3)cc(-c3ccccc3)c2c1N | 23.1µM* | 16.5% | 9.8% | 8.2µM* | 5.7%
Cc1cc(C)c(OCC(=O)NCC2COc3ccccc3O2)c(C)c1 (stereo not drawn) | 0.4% | 18.1% | 14.2% | 13.9% | 22.4%
Cc1ccc(NC(=S)N(CCCN2CCC(C)CC2)Cc2ccco2)cc1C | -3.3% | ? | -2.7% | ? | 6.5%
Cc1cc(NC(=O)/C=C/c2ccccc2Cl)n(-c2nc3ccccc3[nH]2)n1 | ? | 4.3% | 16.5% | 16.4µM* | -4.2%
O=c1c(/C=C(\O)c2ccc(F)cc2)nc2ccccc2n1-c1ccccc1 | 20.0% | 3.2% | 3.7% | 6.1% | 2.8%
COC(=O)CNC(=O)COC(=O)/C=C/c1ccccc1[N+](=O)[O-] | -40.7% | 2.0% | 10.0% | 5.8µM* | -1.7%
SMILES | SW480 rerep | Integrin act MD | AT treatment | MCF10A rereplic | Mito fusion act
COc1cccc2c(SCC(=O)N/N=C/c3ccc(O)cc3O)cc(C)nc12 | 7.31µM* | -32.2% | -5.3% | 14.6µM* | 10.3%
Cc1cccc(-n2ccc(=O)c(C(=O)Nc3ccc(S(=O)(=O)Nc4onc(C)c4C)cc3)n2)c1 | ? | 9.9% | -0.2% | 3.5% | -26.7%
COc1ccc(CC(=O)NC(C)c2nnc(SCCC(=O)Nc3ccccc3)n2C)cc1 (stereo not drawn) | -2.3% | 6.3% | -1.2% | -5.0% | 13.2%
O=C(O)Cc1sc(Nc2ccc(F)cc2)nc1-c1cccs1 | 16.2% | 7.0% | -17.7% | 20.6µM* | 1.5%
O=c1c(Br)c(NCc2ccccc2)cnn1-c1ccc(F)cc1 | 16.7% | 27.1% | 3.4% | 0.1% | 5.8%
COc1cccc(/C=C/c2ccc3cccc(O)c3n2)c1OC | ? | -57.5% | 21.1% | -13.9% | 10.7%
CCCCCCCCNC(=O)c1cccnc1SCC(=O)Nc1ccccc1OC | -3.3% | -9.8% | -0.6% | ? | 2.7%
COc1ccc(/C=N/NC(=O)c2cccc(NC(=O)c3ccccc3Cl)c2)cc1 | 6.51µM* | -28.0% | 3.9% | 2.59µM* | -3.4%
O=C(Nc1c2c(nc3ccccc13)CCCC2)c1ccccc1Cl | 7.31µM* | -5.2% | -0.7% | -0.3% | -4.0%
N=c1n(CCN2CCCCC2)c2ccccc2n1CC(=O)c1ccc(Cl)c(Cl)c1 | ? | -67.1% | 35.5µM* | 10.3µM* | 8.0%
CSc1ccc(/C=N/NC(=O)c2ccc(O)cc2)cc1 | -1.9% | 17.2% | -3.2% | -8.0% | -1.7%
Cc1ccc(S(=O)(=O)CC(=O)N(CCCN2CCOCC2)c2nc3c(F)cccc3s2)cc1 | -4.0% | 6.8% | 2.3% | -8.0% | 4.9%
COc1ccc(/C=N/Nc2ccc([N+](=O)[O-])cc2)cc1Cn1cc([N+](=O)[O-])cn1 | -0.3% | -3.8% | -3.1% | 12.8% | -0.5%
Cn1c2ccsc2c2cnn(Cc3ccc(F)cc3)c(=O)c21 | · | · | 5.2% | · | 10.2%
COc1cc(C2C(C#N)=C(N)OC3=C2C(=O)CCC3)cc2c1OCO2 (stereo not drawn) | -3.1% | 23.4% | 22.8% | 0.4% | 0.9%
Nc1ccccc1C#CC(=O)c1ccccc1 | ? | -59.9% | -14.3% | 8.2µM* | -36.7%
CCN(CC)C(=O)C1=C(C)N(CCCOC)C(=O)C(CC(=O)NC(c2ccccc2)c2ccccc2)C1 (stereo not drawn) | · | -2.4% | · | · | ·
COc1ccc(CN2C(=O)/C(=C/c3ccncc3)SC2=S)cc1 | ? | -42.8% | -7.6% | 23.1µM* | 7.9%
Cc1c(C(=O)NCc2ccccn2)sc2nc(-c3ccc(F)cc3)cn12 | -23.5% | 12.3% | 16.4% | ? | 6.7%
CCOC(=O)c1sc2ccc(S(=O)(=O)N3CC(C)CC(C)C3)cc2c1N (stereo not drawn) | -47.2% | -20.6% | -7.1% | -5.8% | -13.3%
CSc1cccc(NC(=O)CCc2ccccc2)c1 | ? | 6.8% | -4.0% | 2.4% | -1.3%
O=c1ccc(-c2ccccc2)nn1Cc1ccc(Cl)cc1 | -0.9% | 9.9% | · | -4.3% | ·
N#C/C(=C\c1cc2c(cc1Br)OCO2)C(=O)NCC1CCCO1 (stereo not drawn) | -122.3% | -37.1% | 7.7% | ? | -6.1%
CCOC(=O)C1CCNC(=O)C1=O (stereo not drawn) | -2.7% | -9.2% | · | -2.1% | ·

Screening results as filed in PubChem.
